Reference: PubChem BioAssay AID540361 (National Center for Advancing Translational Sciences (NCATS), 2011)
Records with an inconclusive call do not appear. The source made the active and inactive calls. The call rests on the fitted dose curve; in most records, active means well fitted curve in the direction sought with a large enough effect; inconclusive means small, poorly fitted or top-dose-only effect, or another doubt; inactive means no such curve, though single readings can be large or run the other way.

Target: Lysosomal acid glucosylceramidase (Homo sapiens) (UniProt P04062)
Test: Activators of Human alpha-Glucosidase as a Potential Chaperone Treatment of Pompe Disease: Alpha-Galactosidase Counter Screen
Conditions: purified human alpha-galactosidase, 4-MU fluorogenic substrate
Excerpt: Alpha-glucosidase is responsible for hydrolysis of terminal, non-reducing 1,4-linked alpha-D-glucose residues with release of alpha-D-glucose. It is a lysosomal hydrolase that is required for the degradation of a small percentage (1-3%) of cellular glycogen in human. Deficiency of this enzyme results in glycogen-storage disease type II (GSDII), also referred to as Pompe disease, an autosomal recessive disorder. Structurally normal glycogen is accumulated in lysosomes and cytoplasm in affected patients, primarily in muscle tissues. Excessive glycogen storage within lysosomes may interrupt normal functioning of other organelles and leads to cellular injury. In turn, this leads to enlargement and dysfunction of the entire organ involved (eg, cardiomyopathy and muscle weakness). […]
This is a fluorogenic enzyme assay with 4-methylumbelliferyl-[…] as the substrate and human alpha-galactosidase as the enzyme preparation. […] 4-methyllumbelliferone, can be excited at 365 nm and emits at 440 nm which can be detected by a standard fluorescence plate reader. […] In the AC50 values were determined from concentration-response data modeled with the standard Hill equation. […] (5) Add 2 ul stop solution (1M NaOH and 1M Glycine mixture, pH 10) (6) Detect the assay plate in a ViewLux plate reader (PerkinElmer) with Ex=365 nm and Em=440nm. […]

## CCCN1CNc2c(c(=O)[nH]c(=S)n2CCc2cccc(Cl)c2Cl)C1
  Potency: 9.13 µM (active)
